Sm TGR inh: blocks Schistosoma mansoni thioredoxin glutathione reductase | purified TGR, DTNB reduction, TNB absorbance 405 nm | 360,000 compounds, 3% hits | Potency, µM (titrated, usually from 114 µM), actives largely listed as inhibitors | Q962Y6; note: nearly all actives have a fitted effect of over 60% in size
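First, TGR (20 nM dispensed) and NADPH were mixed with compound. Second, a 15 min room-temperature incubation followed. Third, further NADPH and then DTNB were added to start the reaction. Finally, TNB absorbance was monitored kinetically.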
Pf growth 96h: P. falciparum growth inhibition at 96 hours. P. falciparum luciferase reporter growth, 96 h. Potency, µM (doses to about 28.7 µM), usual class: inhibitors. 320,000 compounds, 6.9% hits
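Two-generation exposure (96 h) targets delayed-death phenotype. Reporter parasites carrying integrated firefly luciferase, in red cells at 2% hematocrit and 0.05% parasitemia final, kept at 37 C, 5% CO2; luminescence loss indicates inhibition.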
SARS PLpro yeast: SARS-CoV PLP inhibition in yeast | S. cerevisiae expressing SARS-CoV PLpro, growth rescue | Potency, µM (top dose mostly 32.9 µM), actives largely listed as activators | 330,000 compounds, 0.19% hits | AID 485353; calls by dose curve; note: nearly all actives have a fitted effect of over 55% in size
Pf growth 48h: inhibits P. falciparum growth in the first generation, 48 h; P. falciparum luciferase growth in erythrocytes, 48 h; AID 504832; Potency, µM (highest dose often 28.7 µM), hits mostly inhibitors; 310,000 compounds, 5.9% hits
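Firefly luciferase activity from engineered P. falciparum reports growth; inhibitors lower the luminescent signal. Cultures contained 2% hematocrit erythrocytes at 0.1% final parasitemia.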
Of the large screens only hits and unclear results are named; the others gave an inactive call. A selection: hits, their analogues and other compounds. The true share with any hit is near 12%. Unless noted, calls come from the whole dose curve; as a rule, active = well fitted curve in the direction sought with a large enough effect; inconclusive = small, poorly fitted or top-dose-only effect, or another doubt; inactive = no such curve, though single readings can be large; an effect the other way counts as inactive or inconclusive.

O=C(c1cc2ccccc2oc1=O)N1CCN(c2ccc(F)cc2)CC1	none (no result: Pf growth 96h, SARS PLpro yeast, Pf growth 48h)
CC(NC(=O)C1CCN(S(=O)(=O)c2ccc(F)cc2)CC1)c1ccccc1 (stereo not drawn)	none (no result: Pf growth 96h, SARS PLpro yeast, Pf growth 48h)
O=C(c1ccc(S(=O)(=O)N2CCCCC2)cc1)N1CCN(CCN2C(=O)c3cccc4cccc(c34)C2=O)CC1	Pf growth 96h 3.29µM, Pf growth 48h inconclusive
COc1ccc(C2=NS(=O)(=O)N(C)C(C(=O)NCc3ccc4c(c3)OCO4)=C2)cc1OC	none
CCC(C)[C@H](NC(=O)[C@H](Cc1ccccc1)n1c(=O)[nH]c2ccccc2c1=O)C(=O)NCC1CCC(C(=O)O)CC1 (stereo partly drawn)	Pf growth 96h 13µM
COC(=O)c1cccc(C23CC4(C2)[C@H](CN(Cc2ccc(C(F)(F)F)cc2)[C@@H]4c2ccccc2)C3c2ccc(C(F)(F)F)cc2)c1 (stereo partly drawn)	Sm TGR inh inconclusive, Pf growth 96h inconclusive, Pf growth 48h 10µM
CCOc1cc(CN2CCN(C(=O)Cc3ccccc3)CC2)ccc1OC	Pf growth 96h inconclusive
CN(c1ccccc1)S(=O)(=O)c1ccc(Cl)c(C(=O)Nc2ccccc2N2CCOCC2)c1	Pf growth 96h inconclusive, Pf growth 48h inconclusive
O=C(COc1cccc(C(F)(F)F)c1)NCC(c1cccs1)N1CCOCC1 (stereo not drawn)	Pf growth 96h 15µM, Pf growth 48h 13µM
C#CNC(=O)C1(CC=C)CCNCC1	Pf growth 48h inconclusive
CC(=O)Nc1ccc(S(=O)(=O)N(C)CC(=O)OC(C)C(=O)NC2CCCCC2)cc1 (stereo not drawn)	none
Cc1cc(C)n2nc(C(=O)OCC(=O)NNC(=O)c3ccccc3)nc2n1	none
COc1ccc(N2C(=O)C(Cl)=C(Nc3c(C)n(C)n(-c4ccccc4)c3=O)C2=O)cc1	Sm TGR inh 0.89µM, Pf growth 48h inconclusive
COCCNC(=O)c1c(NC(=O)c2ccco2)n(Cc2ccccc2)c2nc3ccccc3nc12	Sm TGR inh 25µM, Pf growth 48h inconclusive (no result: Pf growth 96h)
O=C(CC1N=C2c3ccccc3N=C(SCc3ccc(F)cc3)N2C1=O)NCc1ccco1 (stereo not drawn)	Sm TGR inh inconclusive, Pf growth 96h 13.1µM, Pf growth 48h 0.738µM
CC(=O)N/C(=C\c1ccccc1)C(=O)OCC(=O)c1c(N)n(CC(C)C)c(=O)n(C)c1=O	Pf growth 48h inconclusive
O=S(=O)(c1ccccc1F)N(Cc1ccco1)Cc1nnc(-c2ccccc2Br)o1	Sm TGR inh 15.8µM, Pf growth 96h inconclusive
C=CCCN(Cc1ccccc1)S(=O)(=O)c1cc(Br)ccc1Br	Pf growth 48h 13.1µM
CCCOc1ccccc1/C=C1\SC(N2CCCCC2)=NC1=O	Pf growth 96h inconclusive, Pf growth 48h inconclusive
CC(=O)c1ccc(NC(=O)C[n+]2ccc(N(C)C)cc2)cc1	Pf growth 96h inconclusive, Pf growth 48h inconclusive
Cc1ccc(NC(=O)COC(=O)COc2cccc3c2OC(C)(C)C3)c(C)c1	none
O=C(Cn1c(=O)n(Cc2ccc(C(=O)NCc3ccccc3Cl)cc2)c(=O)c2ccccc21)Nc1ccc(F)c(Cl)c1	none (no result: Pf growth 96h, SARS PLpro yeast, Pf growth 48h)
CCN(CCNC(=O)CN(C)S(=O)(=O)c1cccc2nsnc12)c1ccccc1	Pf growth 96h 12µM (no result: Pf growth 48h)
CCN(CC)C(=O)COc1ccc2c3c(c(=O)oc2c1)CCCC3	Pf growth 48h inconclusive
CCN1C(=O)C2(C(C(=O)c3ccc(C)o3)=C(O)C(=O)N2CCCN2CCOCC2)c2ccccc21 (stereo not drawn)	Sm TGR inh 50µM, Pf growth 96h inconclusive
COC(=O)c1ccc(NC(=O)CN2CCN(S(=O)(=O)c3ccc(Br)cc3)CC2)cc1	Pf growth 96h 9.28µM
O=C(Cc1ccc(F)cc1)NC1CCS(=O)(=O)C1 (stereo not drawn)	none
CN(C)c1cc[n+](CCC(=O)Nc2cccc([N+](=O)[O-])c2N)cc1	Pf growth 96h 3.3µM, Pf growth 48h inconclusive
O=C(Nc1cccc(F)c1)c1c(F)c(F)c(F)c(F)c1F	Pf growth 48h 13µM (no result: Pf growth 96h)
CC(C)C[C@H](NC(=O)N1CC(=O)Nc2ccccc21)C(=O)N1CCC(C(=O)O)CC1	none
Cn1nnc(NC(=S)NC(=O)c2cc(Cl)ccc2Cl)n1	Sm TGR inh inconclusive, Pf growth 96h 4.1µM, Pf growth 48h 8.3µM
CC1(C)S[C@@H]2[C@H](NC(=O)[C@@H](N)c3ccccc3)C(=O)N2[C@H]1C(=O)O[C@H]1OC(=O)c2ccccc21	Pf growth 96h inconclusive (no result: Sm TGR inh, SARS PLpro yeast)
Nc1nc2c(c(=O)[nH]1)N(C=O)[C@H](CNc1ccc(C(=O)N[C@@H](CCC(=O)O)C(=O)O)cc1)CN2	none (no result: Sm TGR inh, SARS PLpro yeast)
CN(C)[C@@H]1C(=O)C(C(N)=O)=C(O)[C@@]2(O)C(=O)C3=C(O)c4c(O)ccc(Cl)c4[C@@](C)(O)C3C[C@@H]12 (stereo partly drawn)	Pf growth 96h inconclusive
CCOC(=O)N1CCc2c(sc3c2c(=O)n(Cc2ccccc2)c(=O)n3Cc2cccc(Cl)c2)C1	none (no result: Pf growth 96h, SARS PLpro yeast, Pf growth 48h)
COc1cccc(C2CC(c3ccc(F)cc3)Nc3nc(N)nn32)c1 (stereo not drawn)	none
Cc1nnc(SCC(=O)NCc2ccc(N(C)C)cc2)c2nn(-c3ccccc3)c(C)c12	none (no result: Pf growth 96h, SARS PLpro yeast, Pf growth 48h)
